Data on 22 compounds can be found in PubChem BioAssay (EPA / NIEHS).

Activity calls are given as the source filed them. Rule for the calls: active = hit-call score of the fitted dose curve at least 0.9, where 1 is the maximum; inactive = score below 0.9.

As usually defined, the AC50 is the concentration giving half of the maximal activity seen.

Assay [1] in a line: APR_HepG2_CellLoss_72hr: Apredica 72-hour HepG2 Assay for Cell Loss (AID 2282915). The conditions noted are these: high-content imaging. Put shortly: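 HepG2 cells exposed 72 h to compound at 0.39–200 uM (10 concentrations, duplicate) in 0.5% DMSO. Fixed with 3.7% formaldehyde and Hoechst 33342-stained. Imaged at 20x; nuclear count gives cell number, fitted bidirectionally versus DMSO.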

Assay [2] is described as follows: APR_HepG2_P-H2AX_72hr: Apredica 72-hour HepG2 Assay for H2AX Phosphorylation (AID 2282916).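 Note: phospho-histone H2A.x immunostain intensity per cell marking DNA damage.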 The conditions noted are these: imaging, actives raise or lower the signal. Put shortly:
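Phospho-H2A.x imaging endpoint in HepG2 after 72 hr compound exposure (0.39–200 uM, duplicate wells). Activity derived by bidirectional curve fitting with DMSO as baseline.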

Assay [3] in a line: APR_HepG2_MitoMembPot_72hr: Apredica 72-hour HepG2 Assay for Mitochondrial Membrane Potential (AID 2282917). The following applies: imaging, actives raise or lower the signal. In a few lines:
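HepG2 cells dosed 72 hr with compound at 0.39–200 uM in duplicate, 0.5% v/v DMSO final. Mitochondria stained with 250 nM MitoTracker Red CMXRos for 30 min before formaldehyde fixation, imaged by high-content fluorescence; bidirectional fit versus DMSO.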

A short description of assay [4]: APR_HepG2_MitoticArrest_72hr: Apredica 72-hour HepG2 Assay for Mitotic Arrest (AID 2282918). The following applies: high-content imaging, actives raise or lower the signal. In a few lines: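 HepG2 cells treated 72 h at 0.39–200 uM, 0.5% DMSO final; formaldehyde-fixed, stained with Hoechst 33342 and phospho-histone H3 antibody, imaged by high-content fluorescence; bidirectional fit versus DMSO.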

The nature of assay [5]: APR_HepG2_MicrotubuleCSK_72hr: Apredica 72-hour HepG2 Assay for Microtubule CSK Stabilty (AID 2282919). The following applies: HepG2 microtubule cytoskeleton, high-content imaging, actives raise or lower the signal. Put shortly: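 HepG2, 72 hr cmpd exposure, 0.39–200 uM (10 pts, duplicate), 0.5% DMSO. 3.7% formaldehyde fix, 0.5% Triton perm, anti-alpha-tubulin/Cy5 plus Hoechst. HCS fluorescence intensity; bidirectional fit vs DMSO baseline; taxol as positive control.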

Assay [6] can be described thus: APR_HepG2_P-H2AX_24hr: Apredica 24-hour HepG2 Assay for H2AX Phosphorylation (AID 2282920). The following applies: high-content imaging, actives raise or lower the signal. Put shortly: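 HepG2 cells dosed 24 h at 0.39–200 uM (10 points, duplicate, 0.5% DMSO final). Formaldehyde-fixed and permeabilized, then immunostained for phospho-H2A.x with Hoechst. Fluorescence quantified by high-content imaging, fitted bidirectionally versus DMSO.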

Assay [7] is described as follows: APR_HepG2_StressKinase_72hr: Apredica 72-hour HepG2 Assay for Stress Kinase (AID 2282921). The following applies: HepG2 stress kinase (phospho-c-Jun) imaging, actives raise or lower the signal. In a few lines:
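Stress kinase signal reflects nuclear phospho-c-Jun staining in fixed, permeabilized cells exposed 72 h to compound at 0.39–200 uM; DMSO-normalized, fitted for increases or decreases.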

A short description of assay [8]: APR_HepG2_StressKinase_24hr: Apredica 24-hour HepG2 Assay for Stress Kinase (AID 2282922). The following applies: HepG2 stress kinase (phospho-c-Jun) imaging, actives raise or lower the signal. Put shortly:
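Read-out: phospho-c-Jun immunofluorescence (Cy3 secondary) quantified by high-content imaging at 20x, nuclei defined by Hoechst 33342. Human HepG2 liver cells dosed 24 hr, 0.39–200 uM, DMSO 0.5% v/v; gain or loss of signal fitted relative to DMSO.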

Assay [9] is described as follows: APR_HepG2_p53Act_72hr: Apredica 72-hour HepG2 Assay for p53 Activation (AID 2282923).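 Note: average cellular p53 protein immunofluorescence intensity in HepG2 cells.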 The following applies: high-content imaging, actives raise or lower the signal. In a few lines: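 Fixed-cell p53 staining (sheep primary, Cy5 secondary) measured by fluorescence imaging following 72 hr treatment at 0.39–200 uM in 0.5% DMSO; DMSO served as negative control and baseline.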

Assay [10] is described as follows: APR_HepG2_MitoMass_72hr: Apredica 72-hour HepG2 Assay for Mitochondrial Mass (AID 2282924).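 Note: MitoTracker Red CMXRos stain intensity per cell imaged as mitochondrial mass.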 The conditions noted are these: high-content imaging, actives raise or lower the signal. Put shortly:
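Read-out: MitoTracker Red fluorescence intensity from automated imaging (20x, six fields per well) in human HepG2 liver cells. Dosing ran 72 hr, 0.39–200 uM, 0.5% DMSO; bidirectional curve fitting versus DMSO baseline.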

Consider `Cc1ccc(C(C)C)c(O)c1`, for which the outcome in assay [1], in assay [2], in assay [3], in assay [4], in assay [5] and in [6] was inactive. For the same compound, the outcome in assay [7], in [8] and in [9] was inactive.

In the case of `CCCCc1ccc2c(n1)[C@@H](c1ccc(OC)cc1C[C@H](C)C(=O)O)[C@H](C(=O)O)[C@H]2c1ccc2c(c1)OCO2`, the compound was called inactive in [1], in assay [2], in [3], in [4], in [5] and in assay [6]. Besides, the compound was classed as inactive in assay [7], in assay [8], in assay [9] and in assay [10].

As to `Cc1ccc(C)c(O)c1C`, the half-maximal activity concentration (AC50) in [1] is 12.4 µM (active); in assay [4], 13.4 µM (active); in assay [9] it was 16.9 µM (active); in [10] it was 9.74 µM (active). Moreover, the outcome in assay [2], in assay [3], in assay [5], in [6], in assay [7] and in [8] was inactive.

On to `Cc1ccc2ncccc2c1`, for which the call in assay [1], in assay [2], in [3], in assay [4], in assay [5] and in assay [6] was inactive. Also, the result in assay [7], in assay [8] and in [9] was inactive.

Turning to `CC(=O)Oc1ccccc1C(=O)O`, the outcome in assay [1], in assay [2], in assay [3], in assay [4], in assay [5] and in assay [6] was inactive. The call in assay [7], in assay [8], in [9] and in assay [10] was inactive.

With `COc1cc(/C=C/C(=O)CC(=O)/C=C/c2ccc(O)c(OC)c2)ccc1O`, the AC50 in assay [1] is 9.56 µM (active); in assay [2], 15.1 µM (active); in [4], 22 µM (active); in [5] it was 15.9 µM (active); in assay [6] it was 76.1 µM (active); in assay [7], 11.2 µM (active). Moreover, the half-maximal activity concentration (AC50) in [8] is 47.9 µM (active); in assay [9], 19.1 µM (active); in assay [10], 22.2 µM (active). Besides, the compound was classed as inactive in assay [3].

Regarding `Cc1nc(-c2ccc3c(c2)CCN(CCC2CCC(NC(=O)/C=C/c4ccc(F)cc4)CC2)CC3)no1` (centres undefined), the call in assay [1], in assay [3], in assay [5], in assay [6] and in assay [8] was inactive. Also, the AC50 in [2] is 25.2 µM (active); in assay [4], 24.2 µM (active); in assay [7], 16.2 µM (active); in assay [9] it was 23.8 µM (active).

For the compound `CCCCCCCCCCO`, the call in [1], in [2], in assay [3], in assay [4], in assay [5] and in assay [6] was inactive. Also, the result in assay [7], in assay [8], in assay [9] and in assay [10] was inactive.

Consider `CCCCCCCCCCCCCO`, for which the AC50 was 113 µM (active) in [1], 108 µM (active) in assay [2], 120 µM (active) in [3] and 104 µM (active) in [4]. In addition, the call in [5], in [6], in assay [7], in assay [8] and in assay [9] was inactive.

`CC1(C)NC(=O)NC1=O`: the compound was classed as inactive in [1], in assay [2], in assay [3], in [4], in [5] and in [6]. In addition, the call in [7], in [8] and in [9] was inactive.

With `CCCCCCCCCCCCCCCCCC(=O)O`, the call in assay [1], in assay [2], in [3], in assay [5], in assay [6] and in assay [7] was inactive. Besides, the call in assay [8], in [9] and in assay [10] was inactive. Besides, the AC50 in assay [4] was 49.9 µM (active).

Take `Cc1cccc(Nc2cc(Cl)nc(SCC(=O)O)n2)c1C`: the outcome in [1], in assay [2], in [3], in assay [4], in [5] and in assay [6] was inactive. The outcome in [7], in assay [8] and in assay [9] was inactive.

In the case of `CCCCCCOCCO`, the compound was called inactive in [1], in assay [2], in assay [3], in assay [4], in [5] and in assay [6]. For the same compound, the call in [7], in [8], in [9] and in assay [10] was inactive.

As to `Oc1ccc2ccccc2c1N=Nc1ccccc1`, the values for the half-maximal activity concentration (AC50) in [1], in [2] and in [10] were 0.606 µM (active), 2.49 µM (active) and 0.0806 µM (active), respectively. Also, the result in [3], in assay [4], in assay [5], in assay [6], in assay [7] and in assay [8] was inactive. Moreover, in assay [9], the compound was classed as inactive.

Turning to `CC(=O)OC/C=C(\C)CCC=C(C)C`, the call in [1], in [2], in assay [3], in assay [4], in assay [5] and in assay [6] was inactive. Moreover, the result in assay [7], in [8], in assay [9] and in assay [10] was inactive.

`C=CCOC(=O)c1ccccc1C(=O)OCC=C`: the outcome in [1], in assay [2], in assay [3], in [4], in [5] and in [6] was inactive. The compound was called inactive in [7], in assay [8], in assay [9] and in [10].

For `CCCCCCCCCCCCCCCC`, the call in assay [1], in [2], in assay [3], in assay [4], in [5] and in assay [6] was inactive. In addition, the outcome in [7], in assay [8], in [9] and in assay [10] was inactive.

On to `CCCc1cc(=O)[nH]c(=S)[nH]1`, for which the outcome in [1], in [2], in assay [3], in assay [4], in assay [5] and in [6] was inactive. The compound was classed as inactive in [7], in assay [8], in assay [9] and in assay [10].

Turning to `CC=Cc1ccc(O)c(OC)c1`, the compound was called inactive in [1], in assay [2], in assay [3], in assay [4], in assay [5] and in assay [6]. Further, the result in assay [7], in [8], in assay [9] and in [10] was inactive.

Consider `CN[C@H]1CC[C@@H](c2ccc(Cl)c(Cl)c2)c2ccc(S(N)(=O)=O)cc21`, for which the half-maximal activity concentration (AC50) in [1] is 6.85 µM (active); in [2], 100 µM (active); in [4], 3.89 µM (active); in assay [5], 12.1 µM (active); in assay [6], 100 µM (active); in assay [7], 123 µM (active). Moreover, the call in assay [3], in [8], in assay [9] and in [10] was inactive.

Consider `CCCCCCCCCCCC(=O)OC`, for which the call in assay [1], in assay [2], in [3], in assay [4], in assay [5] and in assay [6] was inactive. For the same compound, the result in assay [7], in assay [8], in assay [9] and in [10] was inactive.

For `c1cc(-c2ccncc2)ccn1`, the outcome in [1], in assay [2], in assay [3], in assay [4], in assay [5] and in assay [6] was inactive. Besides, the compound was called inactive in assay [7], in assay [8], in assay [9] and in [10].
